Shown are actives, neighbours in structure and some others; about 9.2% of the full set was active somewhere.
FLuc modulator: firefly luciferase modulation, counter-screen for miR-21 project. P08659. purified FLuc, Km substrates, luminescence inhibition. Potency, µM (top dose mostly 57.5 µM), for inactives: at the highest dose activity change, negative = inhibition, most hits filed as inhibitors. actives 6.9% (n = 360,000). AID 588342;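 note: plate controls were vehicle for no effect and reference inhibitor for full effect; nearly all actives have a fitted effect of over 55% in size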
Target sequence (P08659 whole entry, looked up): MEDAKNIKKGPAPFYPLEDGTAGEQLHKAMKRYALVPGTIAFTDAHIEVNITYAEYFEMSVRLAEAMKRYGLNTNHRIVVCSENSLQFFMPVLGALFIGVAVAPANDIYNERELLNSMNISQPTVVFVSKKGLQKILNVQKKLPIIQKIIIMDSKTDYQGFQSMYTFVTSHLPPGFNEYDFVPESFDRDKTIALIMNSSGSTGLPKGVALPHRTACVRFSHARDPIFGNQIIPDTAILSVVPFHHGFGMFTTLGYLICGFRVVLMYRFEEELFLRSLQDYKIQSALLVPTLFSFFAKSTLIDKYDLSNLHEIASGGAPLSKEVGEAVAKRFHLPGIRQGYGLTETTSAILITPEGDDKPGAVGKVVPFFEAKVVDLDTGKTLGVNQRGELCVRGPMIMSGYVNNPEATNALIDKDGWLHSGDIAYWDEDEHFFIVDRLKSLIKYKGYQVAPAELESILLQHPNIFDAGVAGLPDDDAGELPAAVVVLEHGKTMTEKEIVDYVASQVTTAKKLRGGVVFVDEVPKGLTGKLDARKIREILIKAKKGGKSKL
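Biochemical qHTS of compounds, final roughly 60 µM downward over six points, against 10 nM purified firefly luciferase using Km concentrations of substrates (10 uM D-luciferin, 10 uM ATP) in Tris acetate pH 7.5 buffer; luminescence output.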
ELG1 DNA repair: blocks ELG1-dependent DNA repair in HEK293T cells | HEK293T ELG1-luciferase reporter, luminescence, 16 h; DNA damage induced by 5-fluorouridine | actives 2.3% (n = 330,000) | AID 504467 | Potency, µM (top dose mostly 46.1 µM), for inactives: at the top dose activity change, negative = inhibition, actives largely listed as inhibitors; note: % is set by controls: 0 for no effect and ±100 for the full control effect; nearly all actives have a fitted effect of over 55% in size
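HEK293T cells expressing luciferase-tagged ELG1 (2,000/well) received 5-Fluorouridine plus compound or DMSO for 16 hr at 37 °C. Luciferase was read by ONE-Glo luminescence after 30 min at room temperature.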
SMN2 splice enh: increases expression of the SMN2 splice variant; actives 2.8% (n = 210,000); Potency, µM (series often up to 46.1 µM), for the others: at the top dose activity change, positive = activation, actives largely listed as activators; HEK293 SMN2-luciferase splicing reporter, luminescence, 30-36 h; note: % of control where 0% means no effect; nearly all actives have a fitted effect of over 55% in size
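qHTS luciferase splicing reporter: luminescence rises when SMN2 exon 7 is included in transfected HEK293 cells. Compound exposure lasted 30-36 h at 37C, with 4.5 mM final sodium butyrate as control, followed by a ONE-Glo read.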
Rab9 prom act: activates the Rab9 promoter; Potency, µM (series often up to 9.22 µM), without a hit: top-dose activation, negative = inhibition, most hits filed as activators; Huh7 Rab9 promoter-luciferase reporter, luminescence, 24 h; actives 2.8% (n = 320,000); note: % of control where 0% means no effect; nearly all actives have a fitted effect of over 60% in size
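Steps: seed 1500 Huh7 Rab9-luc cells per well, rest 2 h at 37 °C; add compound in DMSO; incubate 24 h; add luciferase reagent, 10 min ambient; read luminescence.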
ELG1 genotox: induces genotoxicity in HEK293T cells with luciferase-tagged ELG1; HEK293T ELG1-luciferase reporter, luminescence, 16 h; actives 1.3% (n = 330,000); Potency, µM (titrated, usually from 46 µM), for inactives: at the highest dose activity change, positive = activation, hits mostly activators; note: % of control where 0% means no effect; nearly all actives have a fitted effect of over 60% in size
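Luminescence read-out: rising ELG1-luciferase signal, reflecting elevated ELG1 protein under genetic stress, flags genotoxic compounds. Cells were treated for 16 hr at 37 °C before ONE-Glo detection.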
NPC1 promoter act: activates the NPC1 promoter; Huh7 NPC1 promoter luciferase reporter, 24 h; Potency, µM (highest dose often 9.22 µM), for the others: at the highest dose activation, hits mostly activators; actives 2.4% (n = 320,000); AID 485313; note: % of control where 0% means no effect; nearly all actives have a fitted effect of over 60% in size
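Stably transfected Huh7 (NPC1 promoter→luciferase), 1500 cells/well in Opti-MEM + 10% FBS, 2 h settle, then compound 24 h at 37 °C. Luminescence after 10 min with Amplite reagent.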
* = called active by the depositor; u = inconclusive; x = no result shown. Calls come from the whole dose curve; as a rule, active = well fitted curve in the direction sought with a large enough effect; inconclusive = small, poorly fitted or top-dose-only effect, or another doubt; inactive = no such curve, though single readings can be large; an effect the other way counts as inactive or inconclusive. Potency is the fitted concentration of half-maximal effect.

SMILES | FLuc modulator | ELG1 DNA repair | SMN2 splice enh | Rab9 prom act | ELG1 genotox | NPC1 promoter act
COc1ccc(CCN(Cc2cccs2)S(=O)(=O)c2ccc(-n3cnnn3)cc2)cc1OC | 4% | 16µM* | -64% | -5% | -11% | -5%
Cc1ccccc1-c1cc2c(nn1)-c1ccccc1C2=O | 1.3µM* | u | u | 4µM* | u | 3.2µM*
COc1ccc2c(c1)c(=O)cc(-c1ccccc1)n2C | 24µM* | u | u | 12% | u | 22%
O=C(Nc1ccc(C(F)(F)F)cc1)c1cccnc1N1CCOCC1 | -2% | -11% | 1% | 0% | 0% | -4%
COc1ccc(C(NC(=O)C2CCCCC2)c2c(O)ccc3ccccc23)cc1 (centres undefined) | 5% | -11% | 14% | 0% | -9% | -3%
CCOC(=O)c1sc(=S)n(-c2ccc(OC)cc2)c1N | 0% | 9% | x | -13% | 1% | -2%
O=C(Nc1cccc(Br)c1)N1CCC(CN2CCCCC2)CC1 | 1% | x | x | x | x | x
O=C(C[C@H]1C/C=C\C[C@@H](Cc2ccc(F)cc2)C(=O)O[C@@H](c2ccccc2)CNC1=O)NCCO | x | -26% | x | x | -5% | x
CCc1nnc(NC(=O)C2CCCN(S(=O)(=O)c3ccc(OC)cc3)C2)s1 (centres undefined) | 19µM* | u | x | 15% | 12% | 3%
CCCn1c(NC(=O)c2cccc(S(=O)(=O)N3CCCC3)c2)nc2ccccc21 | 2% | 8.2µM* | -25% | -15% | -30% | -1%
Nc1ccc2nc(-c3ccc(N)c(Cl)c3)[nH]c2c1 | 6µM* | 4% | u | 2.8µM* | u | u
CCCNC(=O)/C=C/c1ccc(C(C)C)cc1 | 17µM* | u | u | 28% | u | 22%
C/C(=N\OC(=O)c1cccc(C(F)(F)F)c1)c1sc(-c2ccccc2)nc1C | 5% | u | 25µM* | 4µM* | 3% | 3.5µM*
CC(C)c1cc(N2CCOCC2)n2ncc(-c3ccccc3)c2n1 | -4% | 11% | x | 2% | 2% | 2%
CC(NC(N)=O)C(=O)Nc1ccc(Cl)c(S(=O)(=O)Nc2ccc(Cl)cc2)c1 (centres undefined) | -5% | -1% | -1% | -2% | -2% | -5%
O=C(Nc1nc2cc3c(cc2s1)OCCO3)c1cccs1 | 0.21µM* | u | x | 0.11µM* | 0.41µM* | u
C=CCn1cc(C(=O)NCc2ccco2)c(=O)c2cc(S(=O)(=O)N3CCCCCC3)ccc21 | -8% | 6.5µM* | x | 0% | 2% | 0%
CCCCNC(=O)CCCN1C(=O)c2ccccc2Sc2ncccc21 | 0% | x | x | x | x | x
O=C(CNc1ccc(F)cc1Cl)Nc1cccc(S(=O)(=O)N2CCCCC2)c1 | 11µM* | -28% | x | -3% | -4% | -5%
COc1ccc(NS(=O)(=O)c2cc(NC(=O)Cn3cnc4c3c(=O)n(C)c(=O)n4C)ccc2C)cc1 | -2% | u | 4% | 0% | -2% | -1%
CC(=O)N1CCN(C(=O)c2ccc(C(=O)c3ccccc3)cc2)CC1 | 1% | -17% | x | -1% | -1% | -1%
CC(C)c1ccc(NC(=O)C2CCN(c3ncnc4c3nc3n4CCCCC3)CC2)cc1 | -1% | u | x | -15% | 12% | -7%
O=[N+]([O-])c1ccc(O)c(/C=N/n2cnc3ccccc32)c1 | 27µM* | 21µM* | -48% | -3% | -10% | 6%
O=C(c1cccc(S(=O)(=O)N2CCCC2)c1)c1cccc(S(=O)(=O)N2CCCC2)c1 | 3% | 5.8µM* | -71% | -2% | -36% | -1%
O=C(COc1ccccc1)N1CCc2ccccc21 | 5.4µM* | u | 14µM* | 1.3µM* | u | u
SMILES | FLuc modulator | ELG1 DNA repair | SMN2 splice enh | Rab9 prom act | ELG1 genotox | NPC1 promoter act
Cc1ccc(-n2c(=O)c3sccc3n(Cc3cc(=O)n4cc(Cl)ccc4n3)c2=O)cc1F | 1% | 12% | 35µM* | -2% | 2% | -1%
O=C(NCc1ccc(OC(F)(F)F)cc1)C1CC(c2cccc(F)c2)=NO1 (centres undefined) | 5% | 11% | x | 1% | 2% | -3%
COc1ccc(C(=O)CSc2nnn(-c3cccc(NC(C)=O)c3)n2)cc1 | 17µM* | u | x | u | 5% | u
O=C1C2=C(S[C@@H]3O[C@H](CO)[C@@H](O)[C@H](O)[C@H]3O2)C(=O)c2ccccc21 | x | x | -28% | x | x | x
COc1cc(-c2nn3c(-c4ccccc4)nnc3s2)cc(OC)c1OC | 6% | u | -3% | -3% | -3% | 14%
COC(=O)c1cccc(NC(=O)c2ccccc2)c1 | u | u | x | u | 7% | 24%
CC(Sc1nnc(C2CC2)n1N)C(=O)NC1CCCCC1C (centres undefined) | 6% | u | x | 6% | 7% | -1%
N#C/C(=C/c1ccccc1Cl)c1nc(-c2cc3ccccc3oc2=O)cs1 | -7% | x | -6% | x | x | x
Cc1ccc(-n2c(C)cc(/C=N/NC(=O)CC3(C)OCCO3)c2C)cc1 | 24µM* | u | -50% | -1% | 1% | -1%
Cc1c(C(=O)N2CCC(Cc3ccccc3)CC2)cccc1[N+](=O)[O-] | 1% | -1% | x | 2% | 0% | -8%
CC(C)Nc1oc(-c2cccc3ccccc23)nc1C#N | 12µM* | u | 10% | u | u | 0%
CCOC(=O)c1c(OCC)[nH]c2c1cc(O)c1ccccc12 | u | 21µM* | -9% | -1% | -16% | 10%
Cc1cc(N2CCCC2)ccc1/C=C1/C(=O)N(C)C(=S)N1C | -15% | -16% | -15% | -17% | 0% | -17%
Cc1cc(NC(=O)C2CC(=O)N(c3ccccc3Cl)C2)no1 (centres undefined) | 1% | 0% | x | 1% | 0% | -4%
Cc1cc(S(=O)(=O)Nc2noc3ccccc23)ccc1F | 0% | -14% | x | -1% | -1% | -1%
COc1cccc2cc(C(=O)C3=C(O)C(=O)N(CCN(C)C)C3c3ccc(Cl)cc3)oc12 (centres undefined) | 0% | u | x | 2% | 1% | -3%
COc1ccc2nc(-c3ccccc3)cc(C(=O)OCC(=O)N3CC(C)OC(C)C3)c2c1 (centres undefined) | 19µM* | u | x | -5% | -6% | -10%
Cc1csc(NC(=O)CSc2nc(=O)n(CCN(C)C)c3c2CCCC3)n1 | 8% | 8% | x | 1% | 1% | -3%
COc1cccc(-c2nc(CS(=O)(=O)CC(=O)NCc3cccc(Cl)c3)c(C)o2)c1 | 1% | x | 17% | x | x | x
CCc1ccc(OC(=O)c2sc3ncn(Cc4cccc(F)c4)c(=O)c3c2C)cc1 | -9% | x | x | x | x | x
